High-throughput results from PubChem.
KB-V1 cytotox: KB-V1 MDR subline cytotoxicity; Potency, µM (series often up to 46.1 µM), actives largely listed as cytotoxic; AID 1347076; 400,000 compounds, 3.4% hits; KB-V1 MDR cells viability, CellTiter-Glo, 72 h; note: potency is the fitted concentration of half-maximal effect; nearly all actives have a fitted effect of over 60% in size
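qHTS viability screen in drug-selected KB-V1 MDR cells: 72 h compound treatment at 37 degrees C, ATP luminescence end point.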
KB-3-1 tox: kills parental KB-3-1 adenocarcinoma cells; AID 1347075; 400,000 compounds, 1.4% hits; KB-3-1 viability, CellTiter-Glo ATP luminescence, 72 h; Potency, µM (highest dose often 46.1 µM), most hits filed as cytotoxic; note: potency is the fitted concentration of half-maximal effect; nearly all actives have a fitted effect of over 60% in size
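Cytotoxicity measured as CellTiter-Glo luminescence after 72 h at 37 C. Compound titrations were pinned onto drug-naive KB-3-1 parental adenocarcinoma cells grown in DMEM with 10% FBS, and normalized data fitted to concentration-response curves.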
PI4K2A inh: blocks human PI4K2A kinase activity; purified PI4K2A, ADP-Glo luminescence, 1 h; hits give low values; activity change, negative = inhibition, % at 76.9 µM; 420,000 compounds, 0.13% hits; AID 1346378; in the data active = activity change below about -50%; inconclusive = mostly about -30% to -49%;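 note: -100% = wells without enzyme as full effect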
Target sequence (Q9BTU6 whole entry, looked up): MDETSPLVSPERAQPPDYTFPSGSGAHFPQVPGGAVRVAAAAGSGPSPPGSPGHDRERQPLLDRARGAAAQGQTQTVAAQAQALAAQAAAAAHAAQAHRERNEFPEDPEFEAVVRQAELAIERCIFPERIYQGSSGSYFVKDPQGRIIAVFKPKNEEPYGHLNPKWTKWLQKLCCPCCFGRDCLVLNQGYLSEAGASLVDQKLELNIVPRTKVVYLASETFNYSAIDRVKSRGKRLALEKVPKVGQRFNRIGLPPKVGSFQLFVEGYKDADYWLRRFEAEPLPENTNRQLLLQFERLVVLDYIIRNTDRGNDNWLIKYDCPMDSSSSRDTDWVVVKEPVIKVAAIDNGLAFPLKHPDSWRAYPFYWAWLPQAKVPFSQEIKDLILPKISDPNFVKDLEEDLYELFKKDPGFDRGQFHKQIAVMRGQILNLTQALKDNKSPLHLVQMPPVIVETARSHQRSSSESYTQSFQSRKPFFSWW
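In this quantitative HTS, ADP production by PI4K2A was quantified luminescently after 1 h at ambient temperature; 100 microM adenosine served as plate-quality control.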
Giardia kill: Giardia lamblia killing; activity change, % at 7.66 µM, hits read low; Giardia lamblia trophozoite viability; 340,000 compounds, 0.15% hits; in the data active = activity change below about -80%; inconclusive = between about -30% and that limit;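 note: parasites exposed to compound for two days anaerobically before the ATP read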
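Luminescence from cellular ATP indicates surviving trophozoites (100 cells/well) following 48 hrs anaerobic compound treatment at 37 deg C; signal develops 15-30 min at room temperature.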
A549 tox: counter-screen for Nrf2 inhibitors: cytotoxicity in A549 cells; A549 ARE-Fluc cells, CellTiter-Fluor viability, 18-24 h; Potency, µM (titrated, usually from 46 µM), for the others: at the top dose activity change, negative = cytotoxicity, most hits filed as inhibitors; 390,000 compounds, 0.16% hits; AID 504648; note: potency is the fitted concentration of half-maximal effect
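A549 ARE_Fluc cells in 5% FBS OPTI-MEM were exposed to compounds in concentration-response for 18-24 h at 37 deg C. Viability was read by CellTiter-Fluor fluorescence (Ex 405/Em 525) after 30 min, before the luciferase read.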
Nrf2 block: blocks Nrf2 signaling; A549 ARE-Fluc reporter, luciferase luminescence, 18-24 h; Potency, µM (highest dose often 46 µM), for the others: top-dose activity change, negative = inhibition, usual class: inhibitors; 360,000 compounds, 2.1% hits; note: potency is the fitted concentration of half-maximal effect; nearly all actives have a fitted effect of over 60% in size
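Reporter: ARE-Fluc in A549. Exposure: 18-24 h, 37 °C, 5% CO2, 5% FBS OPTI-MEM. Readouts: fluorescent cytotoxicity (CellTiter-Fluor), then luminescent Nrf2 signal after BugLite.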
* hit, by the source's call. Hits are enriched below; roughly 5.7% of the tested compounds scored in any of these assays. Unless noted, calls come from the whole dose curve; as a rule, active = well fitted curve in the direction sought with a large enough effect; inconclusive = small, poorly fitted or top-dose-only effect, or another doubt; inactive = no such curve, though single readings can be large; an effect the other way counts as inactive or inconclusive. Unless noted, % is set by controls: 0 for no effect and ±100 for the full control effect.

CCc1ccc(-c2nc(CSCC(=O)N3CCN(c4ncccn4)CC3)c(C)o2)cc1 was read as KB-V1 cytotox inactive, KB-3-1 tox inactive, PI4K2A inh -4.7, Giardia kill -14.5, A549 tox -17.7% and Nrf2 block 20.6µM*.
For Cc1ccc(NS(=O)(=O)c2ccc(-c3cnc(C4CC4)o3)cc2)cc1 the results were KB-V1 cytotox inconclusive, KB-3-1 tox 18.4µM*, PI4K2A inh 4.1, Giardia kill -13.9, A549 tox -3.4% and Nrf2 block inconclusive.
For COc1ccc(C(=O)N2CCN(c3ccccc3)CC2)cc1S(=O)(=O)N1CCCC1 the results were KB-V1 cytotox inconclusive, KB-3-1 tox inactive, PI4K2A inh -1.0, Giardia kill -10.6, A549 tox 9.5% and Nrf2 block 2.2%.
Screening COc1ccc(-n2c(SCc3nnc(-c4ccccc4)o3)nnc2-c2ccccc2)cc1 returned KB-V1 cytotox 2.31µM*, KB-3-1 tox inactive, PI4K2A inh 0.4, Giardia kill 1.1, A549 tox -0.7% and Nrf2 block 0.9%.
Screening COc1ccc(S[C@]2(C(=O)N(C)C)CC(=O)N(S(=O)(=O)c3ccc(F)cc3)[C@@H]2c2ccc(OC)cc2)cc1 returned PI4K2A inh -4.3.
For CCOC(=O)c1ccc(NC(=O)CSc2ccc(-c3ccccn3)nn2)cc1 the results were KB-V1 cytotox inconclusive, KB-3-1 tox inconclusive, PI4K2A inh 1.8, Giardia kill 1.4, A549 tox -15.7% and Nrf2 block 20.6µM*.
`Oc1ccc(Cl)cc1C1C=C(c2ccc3c(c2)OCO3)NC(c2ccc(Br)cc2)N1` (configuration not stated) gave KB-V1 cytotox inactive, KB-3-1 tox inactive, Giardia kill -7.3, A549 tox -0.3% and Nrf2 block 8.0%.
C=CCNc1nc(NCCOC)c2sc(-c3ccccc3)cc2n1 was read as KB-V1 cytotox inconclusive, KB-3-1 tox inactive and PI4K2A inh -3.2.
O=C1Cc2ccccc2C(c2ccc(Br)cc2)N1 (configuration not stated) was read as KB-V1 cytotox inconclusive, KB-3-1 tox inactive, PI4K2A inh 5.8, Giardia kill 0.4, A549 tox 2.0% and Nrf2 block inconclusive.
For Oc1cc(NCc2ccc(F)cc2)cc2cccnc12 the results were KB-V1 cytotox inactive, KB-3-1 tox 6.51µM*, PI4K2A inh 0.0, Giardia kill 10.4, A549 tox -13.6% and Nrf2 block inconclusive.
COc1cc(/C=N/Nc2nc3ccccc3[nH]2)cc(Br)c1OCC(=O)N(C)C was read as KB-V1 cytotox inactive, KB-3-1 tox inactive, PI4K2A inh 4.5, Giardia kill 2.1, A549 tox -2.5% and Nrf2 block inconclusive.
Screening CC1Cc2ccccc2N1C(=O)c1ccc2snnc2c1 (configuration not stated) returned KB-V1 cytotox inactive, KB-3-1 tox inactive, PI4K2A inh 1.3, Giardia kill -2.8, A549 tox -2.9% and Nrf2 block -2.0%.
Screening COc1ccc(N2CCN(CCCNC(=O)CCc3cccc(Cl)c3)CC2)cc1 returned PI4K2A inh 5.7.
CC(C)NC(=O)CSc1cn(CC(=O)N2CCCCCC2)c2ccccc12 was read as PI4K2A inh -1.3, A549 tox -0.2% and Nrf2 block 12.8%.
Screening O=C(c1cc(COc2c(F)cccc2F)on1)N1CCC(c2ccncc2)CC1 returned KB-V1 cytotox inconclusive, KB-3-1 tox 23.1µM*, PI4K2A inh 1.6, Giardia kill 31.2, A549 tox -18.8% and Nrf2 block 7.31µM*.
Cc1cc(Nc2nc3ccccc3nc2Cl)n(-c2ccccc2C)n1 was read as KB-V1 cytotox inactive, KB-3-1 tox inactive, PI4K2A inh -1.8, Giardia kill -4.7, A549 tox -7.9% and Nrf2 block 9.9%.
O=S(=O)(c1ccc2ccccc2c1)N1CCN(c2nc(-c3ccccc3)nc3ccccc23)CC1 was read as KB-V1 cytotox inactive, KB-3-1 tox inconclusive, Giardia kill inconclusive, A549 tox 9.0% and Nrf2 block inconclusive.
For CC1=C(CC(=O)c2ccc(Cl)cc2)C(=O)c2ccccc2C1=O the results were KB-V1 cytotox 16.4µM*, KB-3-1 tox inconclusive, PI4K2A inh -8.9, Giardia kill 8.9, A549 tox inconclusive and Nrf2 block inconclusive.
Screening COc1ccc(-c2noc(CCCC(=O)O)n2)cc1 returned KB-V1 cytotox inconclusive, KB-3-1 tox inactive, PI4K2A inh -13.3, Giardia kill -7.3, A549 tox -2.0% and Nrf2 block 1.84µM*.
Screening COc1ccc(C)cc1NC(=O)CNC(c1ccccc1)c1ccc(C)cc1 (configuration not stated) returned KB-V1 cytotox inactive, KB-3-1 tox 4.61µM*, PI4K2A inh 4.3, Giardia kill inconclusive, A549 tox -18.4% and Nrf2 block 6.7%.
`COc1cc2cc(-c3ccc(O)cc3O)nc(C)c2cc1OC` gave KB-V1 cytotox 6.51µM*, KB-3-1 tox inconclusive, PI4K2A inh -4.4, Giardia kill -29.9, A549 tox -10.4% and Nrf2 block inconclusive.
For CN(CC#CC1(O)c2ccccc2-c2ccccc21)Cc1ccccc1 the results were KB-V1 cytotox 8.2µM*, KB-3-1 tox inactive, PI4K2A inh -0.7, Giardia kill 20.5, A549 tox -4.3% and Nrf2 block 3.2%.
Screening Cc1cc(SCC(=O)Nc2ccc(C(F)(F)F)cc2)nc(=O)[nH]1 returned KB-V1 cytotox inactive, KB-3-1 tox inactive, PI4K2A inh -2.9 and A549 tox -6.7%.
Screening Cc1ccc2nc3sc(C(=O)NCc4ccco4)cc3cc2c1 returned KB-V1 cytotox inactive and KB-3-1 tox inactive.
O=C(c1ccc(N2CCN(C(=O)c3ccccc3Br)CC2)cc1)c1cccc(F)c1 was read as KB-V1 cytotox 5.8µM*, KB-3-1 tox inconclusive, PI4K2A inh -2.6, Giardia kill -11.7, A549 tox -22.4% and Nrf2 block 20.6µM*.
Screening COc1cccc(C(=O)N2CCCCC2CCN2CCCCC2)c1 (configuration not stated) returned PI4K2A inh -0.7, A549 tox 0.5% and Nrf2 block 24.0%.
